Source: PubChem BioAssay
Rows were chosen to be rich in hits. Some 2.3% of all compounds tested hit in one or more screens of this group.
TDP43 rescue = inhibitors of TDP-43 toxicity in yeast. AID 652104. actives 1.8% (n = 410,000). Potency, µM (highest dose often 46.1 µM), without a hit: at the top dose growth rescue (activation), usual class: activators. TDP-43 expressing yeast growth rescue, BacTiter-Glo, 24 h; further: % of control where 0% means no effect; nearly all actives have a fitted effect of over 50% in size
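Yeast expressing TDP-43 (pregrown in raffinose, seeded at OD600=0.02 in galactose medium) exposed to compounds 24 hr at 30 deg C. Growth read by BacTiter-Glo luminescence; rescue of toxicity appears as increased signal.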
BCR signal inh = blocks chronic active B-cell receptor signaling; actives 0.05% (n = 340,000); ABC-DLBCL IkBa-CBG/CBR reporter, luminescence ratio, 4 h; Potency, µM (highest dose often 46.1 µM), for inactives: at the top dose activity change, negative = inhibition, usual class: inhibitors; active means well fitted inhibition curve with a large enough effect in the signal ratio, with a control signal flat, not every such curve was filed as active; inconclusive means small, poorly fitted or top-dose-only effect, or effect the other way, or a change in a side signal; the % refers to the signal ratio;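 further: plate controls were basal doxycycline-induced cells for no effect and cells given 10 µM MG132 for full effect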
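Cell line TMD8 (human ABC DLBCL), stably expressing tet-inducible CBG68-IkBa fusion and CBR; IMDM/0.5% FBS; cpd up to 46 uM; dox induction, 4 h, 37C/5% CO2; dual luminescence; green/red ratio; MG132 control.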
uPA surface inh = cell surface uPA generation inhibition; Potency, µM (doses to about 38.3 µM), inactives show at the highest dose activity change, negative = inhibition, actives largely listed as inhibitors; cell surface uPA generation assay, qHTS; actives 0.31% (n = 330,000); active means well fitted inhibition curve with a large enough effect; inconclusive means small, poorly fitted or top-dose-only effect; inactive means no such curve, though single readings can be large or run the other way; tested in mouse RAW 264.7 cells; further: on the % scale 0 is the no-effect control and ±100 the full control effect; nearly all actives have a fitted effect of over 55% in size
Abeta rescue = compounds reversing amyloid beta toxicity in yeast; yeast expressing A-beta42, growth rescue, OD600, 48 h; response scale: 0% DMSO, 100% iron-clioquinol control; Potency, µM (highest dose often 46.1 µM), usual class: activators; actives 0.063% (n = 410,000); AID 1347071; further: nearly all actives have a fitted effect of over 55% in size
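Growth rescue measured by 600 nm absorbance after 48 h yeast culture at 30 C with compound. Values normalized between DMSO and an equimolar ferric chloride plus clioquinol control.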
FUS suppressor = rescues growth of FUS-expressing yeast. S. cerevisiae FUS-expressing, growth rescue, OD600, 24 h. Potency, µM (top dose mostly 76.6 µM), most hits filed as activators. actives 0.24% (n = 390,000);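 further: plate controls were DMSO vehicle for no effect and reference control for full effect; nearly all actives have a fitted effect of over 55% in size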
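Cultures pregrown in 2.5% raffinose medium are shifted to minimal medium containing 2% galactose to express toxic FUS. Compounds are tested at several concentrations. After 24hr at 30C, growth is quantified at 600 nm absorbance.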
aSyn rescue = alpha-synuclein toxicity inhibition in yeast. Yeast expressing alpha-synuclein, growth rescue, BacTiter-Glo, 24 h. Potency, µM (doses to about 46.1 µM), for the others: top-dose growth rescue (activation), actives largely listed as activators. actives 0.14% (n = 370,000). AID 652106; further: % of control where 0% means no effect; nearly all actives have a fitted effect of over 65% in size
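Readout is rescue of growth in alpha-synuclein-expressing yeast, so inhibitors of toxicity appear as activators. Growth after 24 hr at 30 deg C in galactose medium is quantified by luminescence.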
The depositor's hits bear a star; i = inactive; ? = inconclusive; nt = no result given; ! = a repeat was not active. Unless noted, the call rests on the fitted dose curve; in most records, active means well fitted curve in the direction sought with a large enough effect; inconclusive means small, poorly fitted or top-dose-only effect, or another doubt; inactive means no such curve, though single readings can be large; an effect the other way counts as inactive or inconclusive. Potency means the concentration at half of the fitted maximal effect.

SMILES	TDP43 rescue	BCR signal inh	uPA surface inh	Abeta rescue	FUS suppressor	aSyn rescue
COc1ccc(OC)c(NS(=O)(=O)c2ccc(Cl)s2)c1	?	-0.2%	nt	?	i	13.7%
CCCCN1C(C(=O)c2ccccc2)=C(OC(C)=O)c2ccccc2S1(=O)=O	3.5%	nt	nt	i	i	nt
Fc1ccc(/C=N/n2c(C3CCCCC3)n[nH]c2=S)cc1	?	?	-1.9%	12.6µM*	i	-11.4%
CC1CC(C)CN(C(=O)CSCC(=O)Nc2nc(-c3cccs3)cs2)C1 (stereo unspecified)	0.0%	?	-3.3%	i	i	-7.0%
Cc1ccc(C(=O)NNC(=S)NC(=O)c2ccccc2)cc1	?	nt	-5.8%	i	i	-31.8%
CSc1nc(Cl)cc(Nc2ccccc2N)n1	10µM*	-0.1%	-7.5%	i	i	8.9%
O=C(COC(=O)c1ccc(Cl)nc1)NCc1ccc(F)cc1	-22.0%	2.7%	4.1%	i	i	-4.4%
COc1ccccc1N1CCN(C(=O)CCSCc2ccccc2F)CC1	20µM*!	?	-2.1%	i	i	-0.4%
COc1cccc(NC(=O)C2(C)CCCN2C(=O)C(C)C)c1 (stereo unspecified)	-13.4%	nt	nt	i	i	-4.6%
COc1ccc(/C=C2\CCCCC2=O)cc1	15.5%	nt	-0.5%	i	i	-2.6%
O=c1[nH]c2cc3c(cc2cc1CN(Cc1ccco1)C(=S)NCC1CCCO1)OCCO3 (stereo unspecified)	8.6%	3.7%	12.6µM*	i	?	0.5%
Cc1cc(C)c2nc(NC(=O)c3ccc(S(=O)(=O)N4CCCC4)cc3)sc2c1	2.4%	nt	nt	i	i	1.0%
Cc1cccc(NC(=O)c2cnc3ccccn3c2=O)c1	11.9%	11.1%	?	i	i	-0.4%
Cc1sc2ncnc(N3CCC(C(=O)Nc4cc(Cl)ccc4Cl)CC3)c2c1C	11.2µM*	1.9%	27.4%	i	i	-10.1%
COC(=O)CCn1c(C)cc(C(=O)COc2ccccc2C(N)=O)c1C	-11.6%	0.0%	-8.1%	i	i	5.7%
CCOC(=O)c1c(C)[nH]c(C)c1S(=O)(=O)NCCc1sccc1C	5.7%	-11.0%	4.2%	i	i	-3.6%
Cn1nccc1C(=O)N1CCc2ccccc21	?	-14.5%	0.5%	i	i	0.7%
COc1cc2[nH]c(C(=O)Nc3ccc(F)cc3)cc2c(OC)c1OC	nt	-19.0%	nt	nt	nt	nt
CCOc1ccc(NC(=O)c2nc(S(=O)(=O)Cc3ccccc3F)ncc2Cl)cc1	?	nt	nt	i	i	11.2µM*!
O=C(Nc1ccc2ccccc2c1)C(C1CC1)n1c(=O)c(-c2cc3ccccc3[nH]2)nc2ccccc21 (stereo unspecified)	0.0%	nt	nt	i	i	?
O=C(Nc1ccc(NS(=O)(=O)c2ccc([N+](=O)[O-])cc2)cc1)c1ccco1	9.3%	7.8%	9.6%	i	i	-1.5%
O=C(CCCOC(=O)c1ccc(O)cc1O)c1ccc(F)cc1	16.2%	-3.1%	-1.8%	i	i	-1.6%
CN(/N=C/c1ccc([N+](=O)[O-])o1)c1ccccc1	14.1µM*	?	-0.7%	i	i	6.1%
COc1cc2c(cc1OC)CN(C1CC(=O)N(c3c(C)cccc3C)C1=O)CC2 (stereo unspecified)	14.1µM*	-0.9%	3.9%	i	i	9.9%
COc1ccc2oc(=O)c(/C(C)=N/Nc3nc(-c4cc(C)ccc4C)cs3)cc2c1	-16.4%	0.1%	3.0%	i	nt	-0.1%
SMILES	TDP43 rescue	BCR signal inh	uPA surface inh	Abeta rescue	FUS suppressor	aSyn rescue
Cc1ccc(C(=O)c2cn(Cc3ccccc3)c3nc(C)ccc3c2=O)cc1	11.2µM*	nt	nt	i	i	nt
O=C(/C=C/c1cn(-c2ccccc2)nc1-c1cccnc1)N1CCCC1	19.6%	?	6.8%	i	i	7.0%
COc1ccc(NC(=O)CN(c2ccc(C)cc2)S(C)(=O)=O)c(OC)c1	10.7%	-0.1%	5.6%	i	i	7.1%
CCOc1ccc(S(=O)(=O)n2c(C)nc3ccccc32)cc1	28.5%	-0.1%	12.6µM*	i	i	-3.1%
CC1CCc2onc(C(=O)NCc3ccco3)c2C1 (stereo unspecified)	25.1µM*	-8.1%	-6.9%	i	i	0.4%
O=C(NC1CCCCCC1)c1ccc(CS(=O)(=O)Cc2ccccc2F)o1	0.7%	-4.3%	3.3%	i	i	2.5%
Oc1ccc(-c2cn3ccccc3n2)cc1	-8.2%	-1.2%	3.98µM*	i	i	-14.7%
O=C(O)c1cc(-c2ccc(/C=c3\sc4nc5ccc(Br)cc5n4c3=O)o2)ccc1Cl	nt	-0.2%	nt	nt	nt	nt
COc1ccccc1NC(=O)Cc1c(F)cccc1Cl	27.2%	-17.1%	-1.3%	i	i	3.0%
CC1=C(C(=O)NCc2cccc(Br)c2)C2(CCCCC2)OC1=O	17.8µM*	nt	nt	i	i	nt
CCNc1c(N)c(=O)oc2ccccc12	-4.5%	?	5.2%	i	i	-0.6%
CC(C)(C)OC(=O)NCCCC[C@H](NC(=O)c1[nH]cnc1C(=O)Nc1ccc(Cl)cc1)C(=O)OC(C)(C)C	8.5%	5.4%	?	i	15.8µM*	4.8%
Cc1ccc(Cc2cnc(N3C(=N)SC(C)C3=O)s2)cc1 (stereo unspecified)	?	?	-2.1%	i	i	18.5%
O=C(CCS(=O)(=O)c1nc(-c2cccs2)cc(C(F)(F)F)n1)Nc1cc(Br)ccc1O	17.8µM*	nt	nt	i	i	?
CNC(=S)N1N=C(c2ccc(OC)cc2)CC1c1ccccc1Cl (stereo unspecified)	3.16µM*	-1.8%	6.2%	i	i	-14.3%
Cc1ccc(S(=O)(=O)Nc2c(C)cc([N+](=O)[O-])cc2C)cc1	14.1µM*	nt	3.5%	i	nt	17.9%
C(=C\c1nc(-c2ccncc2)no1)/c1ccccc1	11.2µM*	0.6%	-3.0%	i	i	6.7%
Cc1cccc(Cn2cc(C(=O)Nc3cc(F)ccc3F)ccc2=O)c1	22.4µM*	nt	nt	?	?	?
Cc1cccc(NC(c2ccc(O)cc2)c2ccc3ccc(C)nc3c2O)n1 (stereo unspecified)	-22.3%	?	-9.2%	i	15.8µM*	-3.9%
